# According to paper PMC11006913:
# Numbering of substitutions follows the chain as printed.
# Tests used:
# Assay in all cases: PBM; 200 nM protein, PBS
# Settings in all cases: dsDNA, one strand shown
# MSX2 [1] = biological target: MSX2 (Homo sapiens, UniProt P35548 130-214, R199I)
# MSX2 [2] = biological target: MSX2 (Homo sapiens, UniProt P35548 130-214)
# MSX2 [3] = biological target: MSX2 (Homo sapiens, UniProt P35548 130-214, F161Y)
# HOXD13 [4] = biological target: HOXD13 (Homo sapiens, UniProt P35453 263-343, T313R)
# HOXD13 [5] = biological target: HOXD13 (Homo sapiens, UniProt P35453 263-343)
# HOXD13 [6] = biological target: HOXD13 (Homo sapiens, UniProt P35453 263-343, T313A)
# NKX2-6 [7] = biological target: T1, NKX2-6 (Homo sapiens, UniProt A6NCS4 118-204)
# T1 sequence: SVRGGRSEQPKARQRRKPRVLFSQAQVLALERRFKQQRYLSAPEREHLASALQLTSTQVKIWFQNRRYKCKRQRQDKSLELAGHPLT
# VAX1 [8] = biological target: VAX1 (Homo sapiens, UniProt Q5SQQ9 86-172)
# NKX2-6 [9] = biological target: T2, NKX2-6 (Homo sapiens, UniProt A6NCS4 118-204, F151L)
# T2 sequence: T1 sequence with F34L
# VAX1 [10] = biological target: VAX1 (Homo sapiens, UniProt Q5SQQ9 86-172, T142I)
# VAX1 [11] = biological target: VAX1 (Homo sapiens, UniProt Q5SQQ9 86-172, K157R)
# HOXA2 = HOXA2 (Homo sapiens, UniProt O43364 129-215, R185K)
# Sequence of HOXA2 (O43364 129-215 R185K): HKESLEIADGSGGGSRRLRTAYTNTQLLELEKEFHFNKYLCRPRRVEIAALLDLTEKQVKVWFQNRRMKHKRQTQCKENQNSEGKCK
# Sequence of MSX2 (Homo sapiens, UniProt P35548 130-214) (P35548 130-214): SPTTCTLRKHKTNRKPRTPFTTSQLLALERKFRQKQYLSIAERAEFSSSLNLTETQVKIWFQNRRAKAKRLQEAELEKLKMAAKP
# Sequence of MSX2 (Homo sapiens, UniProt P35548 130-214, R199I) (P35548 130-214 R199I): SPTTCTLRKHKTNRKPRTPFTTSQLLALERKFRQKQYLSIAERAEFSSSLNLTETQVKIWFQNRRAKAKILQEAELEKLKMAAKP
# Sequence of MSX2 (Homo sapiens, UniProt P35548 130-214, F161Y) (P35548 130-214 F161Y): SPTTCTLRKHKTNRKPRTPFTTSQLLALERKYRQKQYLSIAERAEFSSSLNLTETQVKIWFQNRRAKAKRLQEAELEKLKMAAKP
# Sequence of VAX1 (Homo sapiens, UniProt Q5SQQ9 86-172, K157R) (Q5SQQ9 86-172 K157R): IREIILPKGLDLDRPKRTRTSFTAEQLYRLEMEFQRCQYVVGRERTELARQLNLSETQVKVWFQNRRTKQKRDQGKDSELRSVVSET
# Sequence of VAX1 (Homo sapiens, UniProt Q5SQQ9 86-172, T142I) (Q5SQQ9 86-172 T142I): as the sequence (Q5SQQ9 86-172 K157R) above, with T57I, R72K counted along it
# Sequence of VAX1 (Homo sapiens, UniProt Q5SQQ9 86-172) (Q5SQQ9 86-172): as the sequence (Q5SQQ9 86-172 K157R) above, with R72K counted along it
# Sequence of HOXD13 (Homo sapiens, UniProt P35453 263-343, T313A) (P35453 263-343 T313A): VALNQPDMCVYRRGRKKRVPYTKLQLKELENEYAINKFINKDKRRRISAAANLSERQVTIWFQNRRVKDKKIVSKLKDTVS
# Sequence of HOXD13 (Homo sapiens, UniProt P35453 263-343, T313R) (P35453 263-343 T313R): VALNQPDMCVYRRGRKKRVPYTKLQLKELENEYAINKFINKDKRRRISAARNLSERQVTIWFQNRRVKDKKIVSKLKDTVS
# Sequence of HOXD13 (Homo sapiens, UniProt P35453 263-343) (P35453 263-343): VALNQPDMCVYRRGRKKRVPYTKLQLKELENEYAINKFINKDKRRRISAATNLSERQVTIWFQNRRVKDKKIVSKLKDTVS
sequence,measurement,setting,value
TAATCAAA,binding signal,MSX2 [1],"11.1 upbm affinity estimate (log intensity, higher = more binding, comparable within an allelic series)"
same,binding signal,MSX2 [2],"12.4 upbm affinity estimate (log intensity, higher = more binding, comparable within an allelic series)"
same,binding signal,MSX2 [3],"12.1 upbm affinity estimate (log intensity, higher = more binding, comparable within an allelic series)"
AGGGGGAG,binding signal,MSX2 [1],"9.43 upbm affinity estimate (log intensity, higher = more binding, comparable within an allelic series)"
same,binding signal,MSX2 [2],"9.52 upbm affinity estimate (log intensity, higher = more binding, comparable within an allelic series)"
same,binding signal,MSX2 [3],"9.49 upbm affinity estimate (log intensity, higher = more binding, comparable within an allelic series)"
AGCGGGGC,binding signal,MSX2 [1],"9.48 upbm affinity estimate (log intensity, higher = more binding, comparable within an allelic series)"
same,binding signal,HOXD13 [4],"9.49 upbm affinity estimate (log intensity, higher = more binding, comparable within an allelic series)"
same,binding signal,HOXD13 [5],"9.31 upbm affinity estimate (log intensity, higher = more binding, comparable within an allelic series)"
same,binding signal,MSX2 [2],"9.55 upbm affinity estimate (log intensity, higher = more binding, comparable within an allelic series)"
same,binding signal,HOXD13 [6],"9.49 upbm affinity estimate (log intensity, higher = more binding, comparable within an allelic series)"
same,binding signal,MSX2 [3],"9.55 upbm affinity estimate (log intensity, higher = more binding, comparable within an allelic series)"
GCAATCAA,binding signal,MSX2 [1],"10.9 upbm affinity estimate (log intensity, higher = more binding, comparable within an allelic series)"
CCTGACTC,binding signal,MSX2 [1],"9.6 upbm affinity estimate (log intensity, higher = more binding, comparable within an allelic series)"
same,binding signal,MSX2 [2],"9.49 upbm affinity estimate (log intensity, higher = more binding, comparable within an allelic series)"
same,binding signal,MSX2 [3],"9.54 upbm affinity estimate (log intensity, higher = more binding, comparable within an allelic series)"
GATGATTA,binding signal,MSX2 [1],"11.1 upbm affinity estimate (log intensity, higher = more binding, comparable within an allelic series)"
GGCCAGCA,binding signal,MSX2 [1],"9.48 upbm affinity estimate (log intensity, higher = more binding, comparable within an allelic series)"
same,binding signal,NKX2-6 [7],"9.51 upbm affinity estimate (log intensity, higher = more binding, comparable within an allelic series)"
same,binding signal,MSX2 [2],"9.54 upbm affinity estimate (log intensity, higher = more binding, comparable within an allelic series)"
same,binding signal,VAX1 [8],"7.05 upbm affinity estimate (log intensity, higher = more binding, comparable within an allelic series)"
same,binding signal,NKX2-6 [9],"9.32 upbm affinity estimate (log intensity, higher = more binding, comparable within an allelic series)"
same,binding signal,MSX2 [3],"9.57 upbm affinity estimate (log intensity, higher = more binding, comparable within an allelic series)"
same,binding signal,VAX1 [10],"7.11 upbm affinity estimate (log intensity, higher = more binding, comparable within an allelic series)"
same,binding signal,VAX1 [11],"7.17 upbm affinity estimate (log intensity, higher = more binding, comparable within an allelic series)"
TCCGCGGA,binding signal,MSX2 [1],"9.48 upbm affinity estimate (log intensity, higher = more binding, comparable within an allelic series)"
same,binding signal,MSX2 [2],"9.54 upbm affinity estimate (log intensity, higher = more binding, comparable within an allelic series)"
same,binding signal,VAX1 [8],"7.16 upbm affinity estimate (log intensity, higher = more binding, comparable within an allelic series)"
same,binding signal,MSX2 [3],"9.53 upbm affinity estimate (log intensity, higher = more binding, comparable within an allelic series)"
same,binding signal,VAX1 [10],"7.5 upbm affinity estimate (log intensity, higher = more binding, comparable within an allelic series)"
same,binding signal,VAX1 [11],"7.45 upbm affinity estimate (log intensity, higher = more binding, comparable within an allelic series)"
CGGCGGCA,binding signal,MSX2 [1],"9.49 upbm affinity estimate (log intensity, higher = more binding, comparable within an allelic series)"
same,binding signal,MSX2 [2],"9.38 upbm affinity estimate (log intensity, higher = more binding, comparable within an allelic series)"
same,binding signal,MSX2 [3],"9.41 upbm affinity estimate (log intensity, higher = more binding, comparable within an allelic series)"
AATTACTG,binding signal,MSX2 [1],"12.1 upbm affinity estimate (log intensity, higher = more binding, comparable within an allelic series)"
same,binding signal,MSX2 [2],"13.3 upbm affinity estimate (log intensity, higher = more binding, comparable within an allelic series)"
same,binding signal,MSX2 [3],"12.9 upbm affinity estimate (log intensity, higher = more binding, comparable within an allelic series)"
GGTAATCA,binding signal,MSX2 [1],"11 upbm affinity estimate (log intensity, higher = more binding, comparable within an allelic series)"
same,binding signal,HOXA2,"13.3 upbm affinity estimate (log intensity, higher = more binding, comparable within an allelic series)"
GTAATCAA,binding signal,MSX2 [1],"11.1 upbm affinity estimate (log intensity, higher = more binding, comparable within an allelic series)"
same,binding signal,HOXA2,"13.1 upbm affinity estimate (log intensity, higher = more binding, comparable within an allelic series)"
CTAATCAA,binding signal,MSX2 [1],"11 upbm affinity estimate (log intensity, higher = more binding, comparable within an allelic series)"
CATTTTGA,binding signal,MSX2 [1],"10.3 upbm affinity estimate (log intensity, higher = more binding, comparable within an allelic series)"
same,binding signal,MSX2 [2],"10.6 upbm affinity estimate (log intensity, higher = more binding, comparable within an allelic series)"
same,binding signal,MSX2 [3],"10.5 upbm affinity estimate (log intensity, higher = more binding, comparable within an allelic series)"
AGCTATTA,binding signal,MSX2 [1],"11.1 upbm affinity estimate (log intensity, higher = more binding, comparable within an allelic series)"
same,binding signal,MSX2 [2],"12.1 upbm affinity estimate (log intensity, higher = more binding, comparable within an allelic series)"
same,binding signal,MSX2 [3],"11.9 upbm affinity estimate (log intensity, higher = more binding, comparable within an allelic series)"
ATGATTAC,binding signal,MSX2 [1],"10.9 upbm affinity estimate (log intensity, higher = more binding, comparable within an allelic series)"
CGCCCACG,binding signal,MSX2 [1],"9.47 upbm affinity estimate (log intensity, higher = more binding, comparable within an allelic series)"
same,binding signal,MSX2 [2],"9.54 upbm affinity estimate (log intensity, higher = more binding, comparable within an allelic series)"
same,binding signal,MSX2 [3],"9.52 upbm affinity estimate (log intensity, higher = more binding, comparable within an allelic series)"
